High-throughput results from PubChem.
Most compounds without a hit are left out; they make up all but 0.92% or so of the library.
AGP1 TOR yeast = alters AGP1-GFP fluorescence in TOR pathway yeast screen. S. cerevisiae AGP1-GFP multiplex flow cytometry, 3 h; GFP as percent of DMSO wells. GFP response vs DMSO, % at 10 µM. hit rate 0.02% among 320,000;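 active = GFP response relative to DMSO above a set limit, near screen average plus 3 SD, cut at about 150% in these data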;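 note: median GFP channel fluorescence of the gated AGP1 strain per well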
CIT2-GFP yeast = yeast TOR pathway CIT2-GFP modulation; hit rate 0.065% among 320,000; GFP response vs DMSO, % at 10 µM; AID 2029; S. cerevisiae CIT2-GFP strain, flow cytometry, 3 h; 100 means same as DMSO wells;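 active = GFP response relative to DMSO above a set limit, near the screen mean plus 3 SD, cut at about 150% in these data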;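 note: ratio of well median GFP fluorescence to mean of DMSO wells on the plate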
RPL19A TOR yeast = yeast TOR pathway RPL19A-GFP modulation; S. cerevisiae RPL19A-GFP strain, flow cytometry, 3 h; active compounds read low; percent response vs DMSO, % at 10 µM; hit rate 0.3% among 330,000; AID 2025;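 active = percent response vs DMSO below 50%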;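 note: median channel GFP fluorescence of the barcoded RPL19A-GFP strain; lower means less RPL19A-GFP as with rapamycin TOR inhibition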
MEP2-GFP yeast = yeast TOR pathway MEP2-GFP modulation; GFP response vs DMSO, % at 10 µM; S. cerevisiae MEP2-GFP strain, flow cytometry GFP, 3 h; 100% = DMSO control level; hit rate 0.51% among 330,000;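 active = GFP response versus DMSO above a set limit, roughly screen mean plus 3 SD, cut at about 180% in these data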;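 note: median GFP fluorescence of the barcode-gated MEP2-GFP cells per well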
LAP4-GFP MLPCN = modulators of TOR pathway LAP4-GFP in S. cerevisiae. S. cerevisiae LAP4-GFP multiplex, flow cytometry GFP, 3 h; median GFP as percent of DMSO wells. AID 2023. hit rate 0.34% among 320,000. GFP response vs DMSO, % at 10 µM;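 active = GFP response vs DMSO above a set limit, about the screen mean plus 3 SD, cut at about 150% in these data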
LAP4-GFP pick2 = reconfirmed LAP4-GFP TOR pathway modulator in yeast. shares compounds with LAP4-GFP MLPCN. hit rate 20% among 590. S. cerevisiae LAP4-GFP strain, flow cytometry GFP, 3 h. GFP response vs DMSO, % at 10 µM;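 active = GFP signal as percent of the solvent control above about 150%, meaning raised reporter expression, limit read from the data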
MEP2-GFP pick2 = yeast MEP2-GFP modulation, second cherry pick; S. cerevisiae MEP2-GFP strain, flow cytometry GFP, 3 h; GFP response vs DMSO, % at 10 µM; shares compounds with LAP4-GFP MLPCN; hit rate 10% among 590;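 active = GFP signal above 150% of the solvent control wells, that is a rise of more than half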;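 note: median channel GFP fluorescence of all gated yeast cells per well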
RPL19A GFP CP2 = reconfirmed modulator of RPL19A-GFP TOR reporter in yeast; shares compounds with LAP4-GFP MLPCN; S. cerevisiae RPL19A-GFP strain, flow cytometry GFP, 3 h; active compounds read low; 100% means same as DMSO wells; GFP response vs DMSO, % at 10 µM; hit rate 3% among 590; AID 2623;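 active = under 65% GFP response relative to DMSO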;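 note: median GFP channel fluorescence per well over the all cells gate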
CIT2 GFP CP2 = reconfirmed modulator of CIT2-GFP TOR reporter in yeast; shares compounds with LAP4-GFP MLPCN; S. cerevisiae CIT2-GFP strain, flow cytometry GFP, 3 h; DMSO control wells read 100%; GFP response vs DMSO, % at 10 µM; hit rate 8% among 590; AID 2624;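 active = GFP response vs DMSO above about 150%, limit read from the data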;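 note: median green fluorescence per well over all gated yeast cells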
AGP1 GFP CP2 = yeast AGP1-GFP TOR reporter modulation, second cherry pick | S. cerevisiae AGP1-GFP strain, flow cytometry GFP, 3 h | shares compounds with LAP4-GFP MLPCN | AID 2643 | 590 tested, under 10 active | percent response vs DMSO, % at 10 µM;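 active = over 150 percent of DMSO response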;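 note: median GFP channel fluorescence over all cells without mother daughter split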
s288c autofluor = counter-screen for compound autofluorescence in yeast s288c cells; S. cerevisiae s288c, 520 nm autofluorescence, flow cytometry, 3 h; active compounds read high; zero means same as solvent-only cells; fluorescence change (kMESF span) at 33 µM; shares compounds with LAP4-GFP MLPCN; AID 2757; 610 tested, under 10 active;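 active = fluorescence span over the dose series, or activity score, above about 33, limit read from the data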
Yeast autofl DR = counter-screen for autofluorescence of TOR hits in yeast s288c | shares compounds with LAP4-GFP MLPCN | S. cerevisiae s288c parental, compound autofluorescence, flow cytometry, 3 h | fluorescence change (span) at 33 µM | 110 tested, under 10 active | AID 488829;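 active = fluorescence change span, or the activity score built from it, above 25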
TORC1 bypass gr = compounds blocking wildtype yeast growth but not TORC1 bypass cells; S. cerevisiae BY4741 spot growth rating, 48-72 h; active compounds read low; shares compounds with LAP4-GFP MLPCN; growth rating (0-3) at 30 µM; AID 504456; 120 tested, under 10 active;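 active = growth rating at most 1 for wild type yeast while the TORC1 bypass strain still grows fully, rated 3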
Large screens that a line does not name were inactive (follow-up assays come after a bar, where shown).

CCCCN(CCCNC(=O)c1ccc(CS(=O)(=O)c2ccc(OC)cc2)o1)Cc1ccccc1	none | LAP4-GFP pick2 inactive | MEP2-GFP pick2 inactive | RPL19A GFP CP2 inactive | CIT2 GFP CP2 inactive | AGP1 GFP CP2 inactive
O=C(O)c1ccc(NCc2cccc(Br)c2)cc1	LAP4-GFP MLPCN 158.7 | LAP4-GFP pick2 inactive | MEP2-GFP pick2 inactive | RPL19A GFP CP2 inactive | CIT2 GFP CP2 inactive | AGP1 GFP CP2 inactive
CC[C@@]1(c2ccccc2OC)ON(c2ccccc2C(F)(F)F)C1=O	none | LAP4-GFP pick2 inactive | MEP2-GFP pick2 inactive | RPL19A GFP CP2 inactive | CIT2 GFP CP2 inactive | AGP1 GFP CP2 inactive | s288c autofluor inactive
Fc1ccc(NC(=S)Nc2ccc3nccnc3c2)cc1	LAP4-GFP MLPCN 171 | LAP4-GFP pick2 inactive | MEP2-GFP pick2 inactive | RPL19A GFP CP2 inactive | CIT2 GFP CP2 inactive | AGP1 GFP CP2 inactive
Cc1cccc(NC(c2ccc(C)s2)c2ccc3ccc(C)nc3c2O)n1 (stereo not given)	LAP4-GFP MLPCN 176 | s288c autofluor inactive
C#CCOCCOCCOCCNc1nc(N2CCN(C(=O)CCCCCCCCCCNC(=O)[C@H](CCCCN)n3cc(CCCC(=O)O)nn3)CC2)nc(N2CCN(C(=O)CCCCCCCCCCNC(=O)[C@H](CCCCN)n3cc(CCCC(=O)O)nn3)CC2)n1	none
CCN(C1CCS(=O)(=O)C1)S(=O)(=O)c1ccc2ccccc2c1 (stereo not given)	none
CCOC(=O)C(NC(=O)c1ccccc1)=C1C=C(C)OC(C)=C1	none
CN1C(=S)SC(C)(C)C1N(O)C(=O)Nc1ccc(Cl)cc1 (stereo not given)	none (no result: CIT2-GFP yeast)
O=C1c2ccccc2C(=O)N1SC1CCCCC1	none | LAP4-GFP pick2 inactive | MEP2-GFP pick2 inactive | RPL19A GFP CP2 inactive | CIT2 GFP CP2 inactive | AGP1 GFP CP2 inactive
Cc1cc(C)c(C(=O)N2CCCC(Nc3ccc(F)cc3)C2)o1 (stereo not given)	LAP4-GFP MLPCN 201 | LAP4-GFP pick2 inactive | MEP2-GFP pick2 inactive | RPL19A GFP CP2 inactive | CIT2 GFP CP2 inactive | AGP1 GFP CP2 inactive
O=[N+]([O-])c1ccc(Sc2nc3ccccc3o2)c([N+](=O)[O-])c1	LAP4-GFP MLPCN 165 | s288c autofluor inactive
CCC1CCCCN1C(=O)C(=O)c1cn(CC(=O)N(CC)CC)c2ccccc12 (stereo not given)	CIT2-GFP yeast 180.7 | LAP4-GFP pick2 inactive | MEP2-GFP pick2 inactive | RPL19A GFP CP2 inactive | CIT2 GFP CP2 inactive | AGP1 GFP CP2 inactive
O=C1N(c2ccccc2C(F)(F)F)O[C@@]1(c1ccccc1)C1CCCCC1	none | LAP4-GFP pick2 inactive | MEP2-GFP pick2 inactive | RPL19A GFP CP2 inactive | CIT2 GFP CP2 inactive | AGP1 GFP CP2 inactive | s288c autofluor inactive
Cc1sc2ncnc(N/N=C/c3cccc(O)c3)c2c1C	none
Cc1ccc(N2C(=O)CC(Sc3ncn[nH]3)C2=O)cc1C (stereo not given)	LAP4-GFP MLPCN 151 | s288c autofluor inactive
CC12CCC(C(=O)N3CCCc4ccccc43)(CC1=O)C2(C)C (stereo not given)	none
COc1ccc(OCc2nnc(SCC(=O)NC3CC4CCC3C4)o2)cc1 (stereo not given)	none
